Hit rate of the full screen: of about 290,000 compounds, about 3,000 (1%) were called active. The sample as a whole holds a higher share of actives than the screen did. Unmarked numbers belong to inactive results. Cut-off read from the data, not from the text of the source: active = inhibition mostly above about 36% (no sharp cut-off); inactive = mostly below about 34%.
Test: NOD1 signaling inhibitors, primary screen, cell-based, luminescence, uHTS (AID 1578);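 note: HEK-293T reporter cells stimulated with the NOD1 agonist gamma-tri-DAP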
Details: NOD1-driven NF-kB luciferase reporter cells, at 4 µM, hits give high values

Compound	inhibition
CC(C)(C)c1ccc(C(=O)Nc2ccc(Oc3cccnc3)nc2)cc1	29%
CCOc1cccc(=O)c2c(C)n(-c3ccc(C(=O)O)cc3)c(C)c12	-22.7%
COc1ccc(N/N=C(\C#N)C(N)=O)cc1	-41.5%
COc1ccc(-c2csc(NC(=O)CN3C(=O)CCC3=O)n2)cc1	-30.6%
CNC(=O)COC(=O)c1ccccc1Nc1ccccc1	-60.3%
COC(=O)C1Cc2ccccc2CN1C(=O)CCl (stereo not drawn)	39.2%
Nn1cnnc1N/N=C/c1cc(Br)cc(Br)c1O	82.4% (active)
COc1ccc2c(C)cc(SCC(=O)Nc3cccnc3Cl)nc2c1	-12.9%
CCn1cc([N+](=O)[O-])c(C(=O)Nc2nc(-c3ccc(C)c(C)c3)c(C)s2)n1	-63.4%
COc1ccc(Nc2nc(-c3ccc(OC)cc3)cs2)cc1	-34.6%
COc1ccc(OC)c(NC(=O)Cc2c(C(=O)O)n(C)c3ccccc23)c1	-25.2%
COc1cc(CN2CCNC(=O)C2CC(=O)N(C)CCCN2CCOCC2)cc(OC)c1 (stereo not drawn)	-24.5%
O=C(Nc1ccnn1C1CCN(C2CCCCC2)CC1)c1ccccc1	-6.5%
CC1CCN(CC(=O)n2c3c(c4ccccc42)CCCC3)CC1	7.8%
CCc1cc(=O)oc2cc(OC(C)=O)cc(OC(C)=O)c12	41.8% (active)
Cc1ccc(-n2c([S-])c(C(=O)NC(C)c3ccccc3)[n+]3ccccc23)cc1 (stereo not drawn)	-40.2%
C/C(=N\OCc1cccc(C(=O)O)c1)c1ccc(Cl)cc1	47.4% (active)
O=C(N/N=C/c1ccc([N+](=O)[O-])cc1)c1[nH]ncc1Br	-5%
C=C1C(=O)C=C[C@]2(C)C[C@@H]3OC(=O)[C@](C)(O)[C@H]3C[C@@H]12	33.2% (active)
CO/N=C(/CS(=O)c1ccc(Br)cc1)c1ccc(OC)cc1 (stereo not drawn)	-16%
O=C(Oc1ccc2ccc(=O)oc2c1)C1CCCCC1	-28.4%
CCN1C=C(Cc2ccccc2C)C2=C(C1)C(c1ccccc1C)C(C#N)=C(N)O2 (stereo not drawn)	71.8% (active)
COC(=O)Nc1nc(-c2ccc(F)cc2)c(C)s1	-56.3%
NC(=O)Nc1ccc(Cl)cc1	0.2%
O=C(CCN1C(=O)/C(=C/c2ccc3c(c2)OCO3)SC1=S)Nc1ccccc1	-5.3%

Compound	inhibition
Cc1nonc1NC(=O)CSc1nc(C23CC4CC(CC(C4)C2)C3)nc2ccccc12	2.5%
CCOc1ccc(C(=O)NCC(=O)OCC(=O)N2C(C)CCCC2C)cc1 (stereo not drawn)	-9.2%
CCn1cc(C(=O)O)c(=O)c2cc(F)c(N3CCN(C(=S)NC(=O)c4ccccc4Br)CC3)cc21	-0.8%
CCOP(=O)(OCC)C1NC(=O)N(c2ccccc2)C1=O (stereo not drawn)	-1.7%
Cc1cccc(C(=O)Nc2sc3c(c2C(=O)O)CCC3)c1	-0.7%
Cn1nnnc1SCCNCc1ccncc1	-3.9%
CCOC(=O)N1CCN(CC(=O)Nc2ccc(F)c(F)c2)CC1	10.6%
CCOC(=O)C1CCN(Cc2cc(C(C)C)c(O)c(C(C)C)c2)CC1	-13.9%
Cc1ccc2c(c1)N(CC(=O)NC1CCCC1)C(=O)CO2	-27.1%
Cc1cc(C)c(NC(=O)COC(=O)c2cc([N+](=O)[O-])ccc2N2CCOCC2)c(C)c1	-25.6%
O=C(CCCn1c(=S)[nH]c2cc3c(cc2c1=O)OCO3)N1CCN(c2ccc(F)cc2)CC1	-8.6%
Cc1c(/C=N/NC(N)=O)c2ccccn2c1C(=O)c1ccc(F)cc1	15.7%
COCCN1CCN(C(=O)C2CCC(=O)N(Cc3ccccc3F)C2)CC1 (stereo not drawn)	-13.9%
CCOP(=O)(OCC)/C(=N/OC(=O)c1ccccc1C)C(N)=O	-58.9%
CCOc1ncccc1C(=O)Nc1cc(S(=O)(=O)N2CCOCC2)ccc1N1CCCC1	0.1%
CC(C)(C)n1nc(-c2ccc(Cl)cc2)c2c(N)ncnc21	54.6%
O=C(NNC(=O)c1cc(Br)ccc1Cl)c1csc(N2CCOCC2)n1	-14.6%
COC(=O)c1c(C(=O)OC)c(-c2ccc(Cl)c(Cl)c2)n2c1CCC2	-14.5%
CSc1nc2ccc(NC(=O)c3ccco3)cc2s1	-41.5%
Cc1ccc(C(c2nnnn2CS(=O)(=O)c2ccc(C)cc2)N2CCN(c3ncccn3)CC2)cc1 (stereo not drawn)	-41.2%
C#CCSc1ncc(S(=O)(=O)c2ccccc2)c(=O)[nH]1	7.6%
OCc1nnn(-c2ccccc2)c1CO	-4.1%
CC(C)(C)NC(=O)CSc1nc2scc(-c3ccccc3)c2c(=O)[nH]1	25.7%
CC(=O)NCc1cc(-c2ccc(Cl)cc2)no1	-35.1%
O=C(NC1CCCCCC1)c1cc(S(=O)(=O)N2CCCCC2)ccc1N1CCOCC1	-7.1%

Compound	inhibition
O=C(Nc1ccncc1)Nc1cccc(C(F)(F)F)c1	3.5%
CCOC(=O)CSc1nc2c(sc(=S)n2Cc2ccco2)c(=O)n1-c1ccc(F)cc1	14.1%
CCOC(=O)c1sc2ccccc2c1OC(=O)c1ccccc1	38.2%
COc1ccc(NC(=S)NC(NC(C)=O)C(Cl)(Cl)Cl)c([N+](=O)[O-])c1 (stereo not drawn)	-5.3%
CCCCC(=O)Nc1cc(OCC)c(NC(=S)NC)cc1OCC	-5.5%
COc1ccc(C(=O)CN2C(=O)c3ccccc3C2=O)cc1	-9.8%
CC/C(=N\NC(=S)Nc1cccc(C)c1)c1ccccc1	48.5% (active)
C#CCN1C(=O)C(O)(CC(=O)/C=C/C=C/c2ccccc2)c2ccccc21 (stereo not drawn)	57% (active)
O=C(CCCc1ccccc1)NCCCc1ccccc1	-23.7%
CC(=O)N1CCOc2ccc(S(=O)(=O)NC(C)c3ccccc3)cc21 (stereo not drawn)	1.8%
c1ccc(Cc2nnc(Sc3ccccc3)c3ccccc23)cc1	40.8%
CCOc1ccc(C(=O)c2ccccc2C(=O)O)cc1OCC	-35.3%
Cc1nc2ccc(F)cc2cc1C(=O)Nc1ccc(Cl)c(Cl)c1	-34%
COC(=O)N/N=C/c1cn(CCCOc2ccccc2)c2ccccc12	25.7%
O=C1NC(=S)S/C1=C\c1ccc2ccccc2c1	5.2%
CN1CC(=O)N(CC(=O)Nc2cc(Cl)cc(Cl)c2)C1=O	-17.3%
CC1CCC(C(C)C)C(OCC(O)CN2CCCC(C)C2)C1 (stereo not drawn)	-44.4%
CCOCCCNc1ncnc2c1[nH]c1ccccc12	19.9%
Cc1cc(C)n(C(=O)CCCCCCCC(=O)n2nc(C)cc2C)n1	-26.9%
O=NN(CCc1ccncc1)c1ccc(OCc2ccccc2)cc1	43.7% (active)
NS(=O)(=O)c1cccc(NC(=O)c2cc(=O)c3ccccc3o2)c1	-9.2%
COc1ccc(N2C(=O)c3ccc(C(=O)Nc4cc(OC)ccc4OC)cc3C2=O)cc1	-3.6%
Cc1ccc(N2C(=O)c3n[nH]c(C)c3C2c2cccnc2)cc1 (stereo not drawn)	-28.2%
CC(C)C(=O)N1CCC2(CC1)Oc1ccc(Cl)cc1C(=O)C21CC(c2ccc(Cl)cc2)=NO1 (stereo not drawn)	-3.8%
COc1cccc(CNC(=O)N2CCN(S(=O)(=O)c3ccc(Cl)cc3)CC2)c1	12.4%

Compound	inhibition
C=CCn1c(C)cc(C2=NNC(=NC(C)(C)C)SC2)c1C	65%
NC1=NC(=O)/C(=C/c2cccc(F)c2)S1	-12%
CCn1c(-c2ccccc2)c(C(=O)CC#N)c2ccccc21	-39.5%
NC(=O)c1ccc(C(=O)N/N=C/c2cccc(Oc3ccccc3)c2)cc1	-28.7%
CSc1ccccc1C(=O)Nc1ccc2c(c1)CCC2	-1%
O=c1[nH]ncc2c3ccccc3n(Cc3ccccc3)c12	36.5%
Fc1ccccc1NC(=S)NNc1ncc(C(F)(F)F)cc1Cl	12.4%
CN(C)c1ccc(Nc2ncnc3ccc(Br)cc23)cc1	53.8%
COC(=O)c1ccc2nc(-c3ccc4c(c3)OCO4)cn2c1	68.3% (active)
CC(/C=C/c1ccccc1)=N/NC(=O)CNC(=O)c1ccc2c(c1)OCO2	5.3%
CN(Cc1cccs1)c1ncnc2sccc12	46.8% (active)
Cc1ccccc1CN1CCc2cc([N+](=O)[O-])ccc21	58.2% (active)
CCOC(=O)c1c(-c2ccc(C)o2)csc1NC(=S)NC(=O)c1cccs1	36.4%
COc1ccc(CNCc2ccc3c(c2)OCO3)c(OC)c1OC	-18%
CC(NC(=O)NC(=O)c1ccc(Cl)cc1Cl)C1CC1 (stereo not drawn)	-53%
CC(CCc1ccccc1)NC(=O)CN1CCSc2ccccc21 (stereo not drawn)	8%
CCc1nc2sc3c(c2c(=O)n1CCO)CCC3	-18.6%
COc1ccc(OC(=O)N2CCOCC2)cc1	-16.5%
CCOc1cc(/C=C2\COc3ccccc3C2=O)cc(Br)c1OCC(=O)N(C)C	54.9% (active)
COc1ccc(CCNC(=O)CC2SC(=NCCC(C)C)NC2=O)cc1OC (stereo not drawn)	-12.2%
CCn1cc(C(=O)OCC(=O)c2cc(C)n(-c3cccc(C(F)(F)F)c3)c2C)c(=O)c2ccc(C)nc21	62.7% (active)
CC(C)Cn1c(=O)c(C(=O)Nc2cnccn2)c(O)c2ccccc21	0.1%
O=C(c1ccc2nc(Cc3cccc(Cl)c3)oc2c1)N1CCC[C@H]1CO	-34%
